Results as given in PubChem BioAssay AID651791 (National Center for Advancing Translational Sciences (NCATS), 2012).
Records with an inconclusive call do not appear. The source made the active and inactive calls. Calls follow the shape of the dose curve; as a rule, active = well fitted inhibition curve with a large enough effect; inconclusive = small, poorly fitted or top-dose-only effect; inactive = no such curve, though single readings can be large or run the other way.

Assay: InCell qHTS Assay for Inhibitors of the mTORC1 Signaling Pathway in MEF (Tsc2-/-, p53-/-) Cells: Hit Validation;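 also: phospho-S6 Ser235/236 signal normalized to propidium iodide cell count per well; nearly all actives have a fitted effect of over 75% in size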
Settings: phospho-rpS6 immunofluorescence, 24 h; activity change, negative = inhibition: at 38.3 µM (top of the series)
Potency is read from the fitted curve at half-maximal effect.

Row | Structure (SMILES) | Potency | activity change, negative = inhibition [%]
1 | Cc1ccc(OCC(O)Cn2c(=N)n(CCN3CCCCC3)c3ccccc32)cc1 (stereo not given) | 16.5 µM (active) | 
2 | Cc1cc(Cl)ccc1NC(=O)CN1C(=O)C(=O)c2ccccc21 |  | -16
3 | COc1ccccc1-c1cc(C(=O)Nc2cc(OC)c(OC)c(OC)c2)no1 |  | 1.72
4 | CCOC(=O)N1CCN(Cc2nc3cc(NC(=O)c4cccc(C)c4)ccc3n2C(C)C)CC1 |  | -100
5 | CCOC(=O)C(Cc1c[nH]c2ccccc12)NC(=O)COc1ccc(Cl)cc1 (stereo not given) |  | -100
6 | CCc1ccc(NC(=O)C2CCCN(S(=O)(=O)c3c(C)noc3/C=C/N(C)C)C2)cc1 (stereo not given) | 14.7 µM (active) | 
7 | CC1C(=O)Nc2ccc(S(=O)(=O)Nc3ccccc3Br)cc2NC1=O (stereo not given) |  | -100
8 | CCCOc1cccc(C2c3c(-c4ccccc4O)n[nH]c3C(=O)N2Cc2ccco2)c1 (stereo not given) |  | -100
9 | CCC1CCc2nc3sc(C(=O)Nc4cccc(F)c4)c(N)c3cc2C1 (stereo not given) |  | -100
10 | CCOC(=O)c1sc2ccccc2c1S(=O)(=O)Nc1ccc(CC)cc1 |  | -100
11 | Cc1ccc(NC(=O)CSc2nc(-c3ccco3)cc(C(F)(F)F)n2)cc1C |  | -100
12 | COc1ccc2nc(NC(=O)c3nc(S(=O)(=O)Cc4ccccc4)ncc3Cl)sc2c1 | 1.65 µM (active) | 
13 | COc1ccc(NS(=O)(=O)c2ccc(-n3cccn3)cc2)cc1OC |  | -100
14 | COc1ccc(C(F)(F)F)cc1NC(=O)c1sc2nc(-c3cccs3)ccc2c1N |  | -11
15 | COc1cc(OC)c(NS(=O)(=O)c2ccc3c(c2)CCCN3C(C)=O)cc1Cl |  | -100
16 | Cc1nc2scc(C)n2c(=O)c1S(=O)(=O)Nc1ccc(N2CCOCC2)c(Cl)c1 |  | -100
17 | CCOC(=O)CSc1nc2cc3c(cc2c(=O)n1CCCCCC(=O)NCc1ccc2c(c1)OCO2)OCO3 |  | -100
18 | Cc1ccc(C)c(S(=O)(=O)NCC(c2ccco2)S(=O)(=O)c2ccc(F)cc2)c1 (stereo not given) |  | -100
19 | CCNS(=O)(=O)c1ccc(NC(=O)CSc2nc(-c3ccco3)cc(C(F)(F)F)n2)cc1 |  | -13.9
20 | CCCS(=O)(=O)c1ncc(Cl)c(C(=O)N2CCN(c3ccc(OC)cc3)CC2)n1 | 1.85 µM (active) | 
21 | Cc1cccc(NC(=O)c2sc3nc4c(cc3c2N)CCCCCC4)c1C |  | -11
22 | Cc1ccc(CN(Cc2cccn2-c2nnc(N3CCCC3=O)s2)C(=O)Nc2ccccc2C(F)(F)F)cc1 |  | -100
23 | CCOc1ccc(CCNC(=O)CCc2c(C)nc3cc(-c4ccccc4OC)nn3c2C)cc1 |  | -100
24 | Cc1ccc(-c2nn(C)c(=O)c3ccccc23)cc1S(=O)(=O)NCCCN(C)C |  | -100
25 | Cc1nc2nncn2c(NCc2ccc(Cl)cc2)c1C |  | -100
26 | Cc1ccccc1Oc1nc2ccccn2c(=O)c1/C=C(\C#N)c1nc2ccccc2[nH]1 |  | -100
27 | CCCCOCc1cc(CN2CCN(c3cccc(Cl)c3)CC2)c(O)c2ncccc12 |  | -100
28 | CN(c1ccccc1)S(=O)(=O)c1ccc(NC(=O)c2nc(S(C)(=O)=O)ncc2Cl)cc1 | 2.07 µM (active) | 
29 | CCS(=O)(=O)c1ncc(Cl)c(C(=O)N2CCN(c3cccc(Cl)c3)CC2)n1 | 2.61 µM (active) | 
30 | Cc1cccc(NS(=O)(=O)c2ccc3[nH]c4c(c3c2)CCCCCC4)c1 |  | -100
